Experimental data: PubChem BioAssay (EPA / NIEHS)
Records with an inconclusive call do not appear. Where a structure was tested more than once in an assay, its records may differ in their call. Activity calls are given as the source filed them. How the source made its calls, unless noted: active means hit-call score of the fitted dose curve at least 0.9, where 1 is the maximum; inconclusive means response in the unintended direction; inactive means score below 0.9.

Assays:
[1] = ATG_TCF_b_cat_CIS: Attagene CIS-FACTORIAL HepG2 Assay for human T-Cell-Factor with beta-catenin (TCF/b-cat) (AID 2282965; active means hit-call score of the fitted dose curve at least 0.9, where 1 is the maximum; inactive means score below 0.9); conditions: HepG2 TCF/beta-catenin cis-reporter transcription, actives raise or lower the signal
Procedure, shortened: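 In this cis-format system, transfected HepG2 cells report endogenous transcription factor activity. Readout after 24 h exposure is reporter transcript abundance from RT-PCR and capillary electrophoresis, analysed for gain or loss of signal versus DMSO.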

[2] = ATG_TAL_CIS: Attagene CIS-FACTORIAL HepG2 Assay for human TAL Basal Promoter (AID 2282966; active means hit-call score of the fitted dose curve at least 0.9, where 1 is the maximum; inactive means score below 0.9;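 further: background control endpoint measuring basal TAL promoter reporter mRNA not a specific factor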); conditions: HepG2 Attagene cis-factorial TAL promoter reporter; actives raise or lower the signal
Procedure, shortened: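 Readout: reporter mRNA, fluorescence by CE. System: HepG2, transient multi-reporter transfection, endogenous TF activity. Exposure: 24 h. Analysis: bidirectional, DMSO-normalized; background control.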

[3] = ATG_TGFb_CIS: Attagene CIS-FACTORIAL HepG2 Assay for human Transforming Growth Factor (TGF) (AID 2282967; active means hit-call score of the fitted dose curve at least 0.9, where 1 is the maximum; inactive means score below 0.9); conditions: HepG2 Attagene CIS TGFb reporter, mRNA transcription; actives raise or lower the signal
Procedure, shortened: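 Endogenous TGFB1-linked transcription factor activity read as reporter mRNA via RT-PCR and capillary electrophoresis, 24 h after dosing transiently transfected HepG2 cells. Gain or loss of signal fitted relative to DMSO.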

[4] = ATG_VDRE_CIS: Attagene CIS-FACTORIAL HepG2 Assay for human Vitamin D Receptor Element (VDRE) (AID 2282968; active means hit-call score of the fitted dose curve at least 0.9, where 1 is the maximum; inactive means score below 0.9); conditions: HepG2 VDRE cis-reporter transcription, actives raise or lower the signal
Procedure, shortened: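 HepG2 cells transiently transfected with cis-element reporter units, dosed 24 h; reporter mRNA measured by RT-PCR, 6-FAM labeling, HpaI digestion and capillary electrophoresis. Activity fitted bidirectionally against DMSO baseline.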

[5] = biological target: Nuclear receptor subfamily 1 group I member 3 (Homo sapiens) (UniProt Q14994); experiment: ATG_CAR_TRANS: Attagene TRANS-FACTORIAL HepG2 Assay for human Constitutive Androstane Receptor (CAR) (AID 2282969); conditions: HepG2 Attagene TRANS-FACTORIAL CAR reporter;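 further: activators raise reporter mRNA above DMSO so AC50 marks induction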
Sequence of Nuclear receptor subfamily 1 group I member 3 (Homo sapiens) (Q14994 whole entry, looked up, the tested form may be a part): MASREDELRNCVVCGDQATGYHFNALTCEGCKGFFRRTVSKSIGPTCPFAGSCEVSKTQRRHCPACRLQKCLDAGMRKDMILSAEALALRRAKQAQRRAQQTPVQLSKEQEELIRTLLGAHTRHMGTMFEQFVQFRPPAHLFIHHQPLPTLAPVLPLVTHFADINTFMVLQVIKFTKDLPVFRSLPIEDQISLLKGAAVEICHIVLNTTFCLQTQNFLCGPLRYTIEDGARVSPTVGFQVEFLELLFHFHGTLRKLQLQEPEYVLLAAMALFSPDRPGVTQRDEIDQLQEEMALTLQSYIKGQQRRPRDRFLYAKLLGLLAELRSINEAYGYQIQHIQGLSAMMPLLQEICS
Procedure, shortened: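 HepG2 cells transiently transfected with multiplexed GAL4-UAS reporter units expressing chimeric NR-Gal4 proteins; compound exposure 24 h. Reporter mRNA measured by RT-PCR, 6-FAM labelling, HpaI digestion and capillary electrophoresis; gain-of-signal fitted against DMSO baseline.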

[6] = biological target: X-box-binding protein 1 (Homo sapiens) (UniProt P17861); experiment: ATG_Xbp1_CIS: Attagene CIS-FACTORIAL HepG2 Assay for human X-box Binding Protein 1 (XBP1) (AID 2282972; active means hit-call score of the fitted dose curve at least 0.9, where 1 is the maximum; inactive means score below 0.9); conditions: HepG2 XBP1 cis-element reporter, Attagene multiplex; actives raise or lower the signal
Sequence of X-box-binding protein 1 (Homo sapiens) (P17861 whole entry, looked up): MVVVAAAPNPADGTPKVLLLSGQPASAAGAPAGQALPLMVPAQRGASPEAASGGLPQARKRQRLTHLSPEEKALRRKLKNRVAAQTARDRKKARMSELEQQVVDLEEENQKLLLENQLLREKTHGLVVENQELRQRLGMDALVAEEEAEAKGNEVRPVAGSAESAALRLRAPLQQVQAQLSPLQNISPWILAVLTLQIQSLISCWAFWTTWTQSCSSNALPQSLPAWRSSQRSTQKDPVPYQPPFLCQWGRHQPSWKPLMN
Procedure, shortened: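 HepG2 cells transiently transfected with multiple cis-element reporter units report endogenous TF activity; 24 h exposure, then reporter mRNA measured by RT-PCR, 6-FAM labelling, HpaI digestion and capillary electrophoresis. Bidirectional fitting versus DMSO.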

[7] = ATG_M_19_TRANS: Attagene TRANS-FACTORIAL HepG2 Assay for M19 Transcription Factor (Internal Marker) (AID 2282974); conditions: HepG2 Attagene TRANS-FACTORIAL M19 internal marker reporter
Procedure, shortened: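 Transfected HepG2 (GAL4-UAS MRTUs), 24 h compound, TriZol RNA, DNase-treated RT, reporter PCR, FAM label, HpaI digest, CE fluorescence; gain vs DMSO.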

[8] = ATG_Hpa5_TRANS: Attagene TRANS-FACTORIAL HepG2 Assay for human GAL4-Hpa5 Hepatocyte Transcription Factor Basal Promoter (AID 2282975); conditions: HepG2 Attagene GAL4-Hpa5 transcription reporter;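 further: hits are increases in reporter mRNA over DMSO baseline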
Procedure, shortened: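 Basal-promoter GAL4 background control within the HepG2 trans-factorial panel of transiently transfected reporter units. Reporter mRNA is measured 24 h after dosing by RT-PCR and capillary electrophoresis, fitted for gain of signal versus DMSO.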

[9] = ATG_GAL4_TRANS: Attagene TRANS-FACTORIAL HepG2 Assay for GAL4 (Internal Marker) (AID 2282976); conditions: HepG2 Attagene TRANS GAL4 internal marker reporter
Procedure, shortened: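 Fluorescence from capillary electrophoresis of labelled RT-PCR products quantifies reporter mRNA induction after 24 h dosing of HepG2 cells carrying transfected GAL4-UAS reporter transcription units. Vehicle DMSO serves as baseline.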

[10] = biological target: Oxysterols receptor LXR-alpha (Homo sapiens) (UniProt Q13133); experiment: ATG_LXRa_TRANS: Attagene TRANS-FACTORIAL HepG2 Assay for human Liver X Receptor alpha (LXRa) (AID 2282980); conditions: HepG2 Attagene TRANS reporter, LXRa transactivation
Sequence of Oxysterols receptor LXR-alpha (Homo sapiens) (Q13133 whole entry, looked up): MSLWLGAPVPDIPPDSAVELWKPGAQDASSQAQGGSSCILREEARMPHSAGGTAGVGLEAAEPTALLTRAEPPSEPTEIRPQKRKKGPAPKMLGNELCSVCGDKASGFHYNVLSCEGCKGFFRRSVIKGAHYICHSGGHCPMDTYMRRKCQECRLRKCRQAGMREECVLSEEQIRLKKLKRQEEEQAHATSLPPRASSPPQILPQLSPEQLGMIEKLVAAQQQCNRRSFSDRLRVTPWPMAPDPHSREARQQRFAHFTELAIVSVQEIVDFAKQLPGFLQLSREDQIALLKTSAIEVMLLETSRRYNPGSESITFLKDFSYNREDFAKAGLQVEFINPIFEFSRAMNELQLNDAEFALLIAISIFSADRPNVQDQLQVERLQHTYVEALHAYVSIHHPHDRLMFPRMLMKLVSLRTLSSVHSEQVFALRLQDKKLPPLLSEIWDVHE
Procedure, shortened: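 Transient HepG2 transfectants, 24 h dosing, RT-PCR/CE mRNA reporter quantitation; gain-of-signal vs DMSO.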

[11] = biological target: Oxysterols receptor LXR-beta (Homo sapiens) (UniProt P55055); experiment: ATG_LXRb_TRANS: Attagene TRANS-FACTORIAL HepG2 Assay for human Liver X Receptor beta (LXRb) (AID 2282981); conditions: HepG2 Attagene TRANS GAL4-LXRb reporter, mRNA
Sequence of Oxysterols receptor LXR-beta (Homo sapiens) (P55055 whole entry, looked up, the tested form may be a part): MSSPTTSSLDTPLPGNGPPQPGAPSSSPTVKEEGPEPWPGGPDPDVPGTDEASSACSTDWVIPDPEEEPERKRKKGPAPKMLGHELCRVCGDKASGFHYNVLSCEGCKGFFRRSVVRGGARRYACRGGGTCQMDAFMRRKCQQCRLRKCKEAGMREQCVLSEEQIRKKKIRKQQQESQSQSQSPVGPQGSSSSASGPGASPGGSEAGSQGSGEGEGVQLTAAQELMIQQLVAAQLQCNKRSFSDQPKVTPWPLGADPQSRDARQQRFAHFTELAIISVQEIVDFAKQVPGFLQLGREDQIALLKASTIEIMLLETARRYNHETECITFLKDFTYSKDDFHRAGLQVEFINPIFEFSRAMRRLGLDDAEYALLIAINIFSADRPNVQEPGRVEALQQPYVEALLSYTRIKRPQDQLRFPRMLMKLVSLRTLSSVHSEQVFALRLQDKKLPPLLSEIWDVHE
Procedure, shortened: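 HepG2 cells transiently transfected with multiple reporter transcription units carrying chimeric NR-Gal4 proteins acting on GAL4-UAS reporters; compound exposure 24 h. Reporter mRNA quantified by RT-PCR, 6-FAM labelling, HpaI digestion and capillary electrophoresis; gain of signal versus DMSO.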

[12] = biological target: Hepatocyte nuclear factor 4-alpha (Homo sapiens) (UniProt P41235); experiment: ATG_HNF4a_TRANS: Attagene TRANS-FACTORIAL HepG2 Assay for human Hepatocyte Nuclear Factor 4 alpha (HNF4a) (AID 2282982); conditions: HepG2 HNF4a transactivation reporter, mRNA readout
Sequence of Hepatocyte nuclear factor 4-alpha (Homo sapiens) (P41235 whole entry, looked up, the tested form may be a part): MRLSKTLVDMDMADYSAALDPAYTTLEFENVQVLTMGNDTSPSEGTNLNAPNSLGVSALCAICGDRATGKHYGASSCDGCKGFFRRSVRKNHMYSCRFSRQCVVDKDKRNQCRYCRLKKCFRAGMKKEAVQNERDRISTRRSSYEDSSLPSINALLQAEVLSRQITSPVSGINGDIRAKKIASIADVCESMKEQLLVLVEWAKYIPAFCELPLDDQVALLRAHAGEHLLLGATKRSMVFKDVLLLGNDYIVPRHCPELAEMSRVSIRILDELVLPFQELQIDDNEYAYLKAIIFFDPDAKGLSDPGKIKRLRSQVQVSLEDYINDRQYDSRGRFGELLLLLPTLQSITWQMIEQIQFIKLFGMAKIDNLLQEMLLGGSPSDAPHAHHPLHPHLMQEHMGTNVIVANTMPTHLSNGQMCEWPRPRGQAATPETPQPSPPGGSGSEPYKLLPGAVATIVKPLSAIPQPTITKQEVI
Procedure, shortened: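 HepG2 cells transiently transfected with multiplexed GAL4-UAS reporter units responsive to chimeric NR-GAL4 proteins; compound exposure 24 h. Reporter mRNA quantified by RT-PCR, 6-FAM labelling, HpaI digestion and capillary electrophoresis; gain of signal versus DMSO baseline.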

[13] = ATG_M_06_TRANS: Attagene TRANS-FACTORIAL HepG2 Assay for M06 Transcription Factor (Internal Marker) (AID 2282983); conditions: HepG2 Attagene TRANS M06 internal marker reporter;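 further: reporter transcript level by RT-PCR then capillary electrophoresis fluorescence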
Procedure, shortened: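 Measured by capillary electrophoresis of fluorescently labelled RT-PCR products, this endpoint reflects reporter mRNA in HepG2 cells harbouring exogenous NR-GAL4 reporter constructs after 24 h exposure, with DMSO as baseline.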

[14] = ATG_M_32_TRANS: Attagene TRANS-FACTORIAL HepG2 Assay for M32 Transcription Factor (Internal Marker) (AID 2282984); conditions: HepG2 Attagene TRANS M32 internal marker reporter
Procedure, shortened: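 HepG2 cells transiently transfected with multiple GAL4-UAS reporter transcription units, dosed for 24 hours; reporter mRNA quantified by RT-PCR, 6-FAM primer extension, HpaI digestion and capillary electrophoresis. Gain-of-signal fitted versus DMSO baseline; internal background-control marker.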

[15] = biological target: Nuclear receptor subfamily 4 group A member 2 (Homo sapiens) (UniProt P43354); experiment: ATG_NURR1_TRANS: Attagene TRANS-FACTORIAL HepG2 Assay for human Nuclear Receptor Related Protein 1 (NURR1) (AID 2282985); conditions: HepG2 Attagene TRANS reporter, mRNA readout
Sequence of Nuclear receptor subfamily 4 group A member 2 (Homo sapiens) (P43354 whole entry, looked up, the tested form may be a part): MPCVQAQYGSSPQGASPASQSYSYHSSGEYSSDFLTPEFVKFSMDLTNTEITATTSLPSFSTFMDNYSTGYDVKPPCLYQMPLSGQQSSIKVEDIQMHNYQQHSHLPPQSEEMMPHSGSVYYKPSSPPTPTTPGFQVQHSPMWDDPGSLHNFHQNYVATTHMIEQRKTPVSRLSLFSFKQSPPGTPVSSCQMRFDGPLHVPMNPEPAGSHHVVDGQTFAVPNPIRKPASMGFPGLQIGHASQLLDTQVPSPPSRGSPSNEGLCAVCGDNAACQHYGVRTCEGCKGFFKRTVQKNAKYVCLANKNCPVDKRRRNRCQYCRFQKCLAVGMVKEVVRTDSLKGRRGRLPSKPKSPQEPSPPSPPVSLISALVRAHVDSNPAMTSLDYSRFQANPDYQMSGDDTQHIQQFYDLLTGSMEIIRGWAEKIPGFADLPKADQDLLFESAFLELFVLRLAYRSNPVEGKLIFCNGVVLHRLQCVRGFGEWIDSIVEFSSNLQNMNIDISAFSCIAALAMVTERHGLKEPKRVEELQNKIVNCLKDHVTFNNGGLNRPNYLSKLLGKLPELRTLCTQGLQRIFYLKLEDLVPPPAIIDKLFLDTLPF
Procedure, shortened: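 HepG2 cells transiently transfected with GAL4-UAS reporter units and chimeric NR-Gal4 constructs; chemical exposure 24 h. Reporter mRNA quantified by RT-PCR, fluorescent labelling and capillary electrophoresis; gain of signal fitted relative to DMSO baseline.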

[16] = biological target: Transcriptional activator Myb (Homo sapiens) (UniProt P10242); experiment: ATG_Myb_CIS: Attagene CIS-FACTORIAL HepG2 Assay for human Myeloblastosis (Myb) Proto-Oncogene Transcription Factor (AID 2282986; active means hit-call score of the fitted dose curve at least 0.9, where 1 is the maximum; inactive means score below 0.9); conditions: HepG2 Attagene CIS-FACTORIAL Myb reporter transcription; actives raise or lower the signal
Sequence of Transcriptional activator Myb (Homo sapiens) (P10242 whole entry, looked up): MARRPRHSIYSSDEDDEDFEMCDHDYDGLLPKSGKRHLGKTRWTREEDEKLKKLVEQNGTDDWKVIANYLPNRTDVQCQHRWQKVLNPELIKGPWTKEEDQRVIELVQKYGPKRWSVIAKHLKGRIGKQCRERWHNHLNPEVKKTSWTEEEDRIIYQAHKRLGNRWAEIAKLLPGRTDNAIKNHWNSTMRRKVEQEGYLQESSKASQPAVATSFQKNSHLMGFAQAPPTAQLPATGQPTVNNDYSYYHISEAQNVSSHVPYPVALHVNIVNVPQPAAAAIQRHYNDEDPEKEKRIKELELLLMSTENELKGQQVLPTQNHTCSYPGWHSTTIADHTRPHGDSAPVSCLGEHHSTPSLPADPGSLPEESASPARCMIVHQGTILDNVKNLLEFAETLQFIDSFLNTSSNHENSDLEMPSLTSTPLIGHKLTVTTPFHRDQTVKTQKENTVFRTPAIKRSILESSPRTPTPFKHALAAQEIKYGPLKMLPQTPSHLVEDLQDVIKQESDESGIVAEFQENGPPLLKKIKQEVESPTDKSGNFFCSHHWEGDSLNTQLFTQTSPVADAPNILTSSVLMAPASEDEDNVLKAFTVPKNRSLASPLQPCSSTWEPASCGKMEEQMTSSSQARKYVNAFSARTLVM
Procedure, shortened: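 After 24 h of compound dosing, total RNA from transfected HepG2 cells is reverse-transcribed and the reporter sequences amplified, labeled and separated by capillary electrophoresis. Values come from bidirectional fitting against DMSO.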

[17] = biological target: Estrogen receptor (Homo sapiens) (UniProt P03372); experiment: ATG_ERa_TRANS: Attagene TRANS-FACTORIAL HepG2 Assay for human Estrogen Receptor alpha (ERa) (AID 2282970); conditions: HepG2 Attagene TRANS ERa GAL4 reporter, mRNA
Procedure, shortened: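 Transactivation via ERa-Gal4 chimera in HepG2; 24 hour incubation; reporter mRNA detected by fluorescence RT-PCR and capillary electrophoresis.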

[18] = biological target: Steroid hormone receptor ERR1 (Homo sapiens) (UniProt P11474); experiment: ATG_ERRa_TRANS: Attagene TRANS-FACTORIAL HepG2 Assay for human Estrogen-Related Receptor alpha (ERRa) (AID 2282971); conditions: HepG2 Attagene TRANS reporter, ERRa transactivation
Sequence of Steroid hormone receptor ERR1 (Homo sapiens) (P11474 whole entry, looked up, the tested form may be a part): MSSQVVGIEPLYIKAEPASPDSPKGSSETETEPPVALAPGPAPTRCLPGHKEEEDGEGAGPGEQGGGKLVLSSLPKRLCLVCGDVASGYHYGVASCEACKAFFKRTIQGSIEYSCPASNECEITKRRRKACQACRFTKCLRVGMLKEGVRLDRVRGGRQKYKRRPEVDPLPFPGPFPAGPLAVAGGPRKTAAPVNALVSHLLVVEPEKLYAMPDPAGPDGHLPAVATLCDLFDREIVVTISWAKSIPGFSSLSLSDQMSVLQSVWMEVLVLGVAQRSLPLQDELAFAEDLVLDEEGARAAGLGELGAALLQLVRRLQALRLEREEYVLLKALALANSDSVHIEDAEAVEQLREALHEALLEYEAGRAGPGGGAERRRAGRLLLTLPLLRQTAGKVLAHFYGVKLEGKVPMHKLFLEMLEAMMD
Procedure, shortened: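 HepG2 cells were transiently transfected with multiple GAL4-UAS reporter units, then dosed with compound for 24 h. Total RNA was reverse-transcribed, reporter cDNA PCR-amplified and fluorescently labelled, and fragments resolved by capillary electrophoresis; induction was compared with DMSO.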

[19] = biological target: Glucocorticoid receptor (Homo sapiens) (UniProt P04150); experiment: ATG_GR_TRANS: Attagene TRANS-FACTORIAL HepG2 Assay for human Glucocorticoid Receptor (GR) (AID 2282978); conditions: HepG2 Attagene TRANS GR reporter, mRNA transcription;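 further: activators score as hits since higher reporter transcript over DMSO is fitted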
Sequence of Glucocorticoid receptor (Homo sapiens) (P04150 whole entry, looked up): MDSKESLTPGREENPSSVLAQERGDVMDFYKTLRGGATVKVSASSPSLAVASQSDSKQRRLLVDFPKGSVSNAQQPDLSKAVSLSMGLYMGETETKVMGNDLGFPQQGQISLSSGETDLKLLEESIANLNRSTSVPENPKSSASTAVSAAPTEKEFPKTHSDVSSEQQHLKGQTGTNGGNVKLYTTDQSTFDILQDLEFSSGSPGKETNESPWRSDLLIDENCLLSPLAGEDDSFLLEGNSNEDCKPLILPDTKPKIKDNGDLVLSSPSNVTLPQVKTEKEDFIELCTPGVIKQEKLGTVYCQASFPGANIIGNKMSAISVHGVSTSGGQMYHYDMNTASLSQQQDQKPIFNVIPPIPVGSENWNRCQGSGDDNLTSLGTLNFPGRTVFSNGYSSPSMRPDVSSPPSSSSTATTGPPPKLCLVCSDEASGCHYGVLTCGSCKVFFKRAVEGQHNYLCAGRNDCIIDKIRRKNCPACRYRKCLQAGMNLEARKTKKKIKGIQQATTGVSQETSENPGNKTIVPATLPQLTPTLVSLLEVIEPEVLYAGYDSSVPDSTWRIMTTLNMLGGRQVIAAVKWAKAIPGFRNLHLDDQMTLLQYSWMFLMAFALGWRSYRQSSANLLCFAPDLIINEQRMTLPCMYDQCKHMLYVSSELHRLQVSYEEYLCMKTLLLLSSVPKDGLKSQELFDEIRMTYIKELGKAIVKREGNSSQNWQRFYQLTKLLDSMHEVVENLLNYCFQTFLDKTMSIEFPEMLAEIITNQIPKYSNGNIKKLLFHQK
Procedure, shortened: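 After 24 h incubation with test chemical, transfected HepG2 cells were lysed for RNA; reporter cDNA was amplified, FAM-labelled, HpaI-digested and sized on a capillary analyser. Signal gain relative to DMSO was scored.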

Measured: AC50

CC(C)(C)C(O)C(Oc1ccc(Cl)cc1)n1cncn1 (stereo unspecified)
not listed: [17] | [18] | [19]
inactive: all other assays above

COC(=O)c1ccccc1S(=O)(=O)NC(=O)Nc1nc(C)nc(OC)n1
not listed: [5] | [8] | [17] | [18] | [19]
inactive: all other assays above

O=C(NC(=O)c1c(F)cccc1F)Nc1ccc(OC(F)(F)C(F)OC(F)(F)F)c(Cl)c1 (stereo unspecified)
not listed: [5] | [7] | [8] | [9] | [14] | [15] | [18] | [19]
inactive: all other assays above

CCCN(CCOc1c(Cl)cc(Cl)cc1Cl)C(=O)n1ccnc1
active: [6] 19.5 µM
inactive: [1] | [2] | [3] | [5] | [18] | [6] | [7] | [8] | [9] | [11] | [12] | [13] | [14] | [15] | [16]

CN1CSC(=S)N(C)C1
active: [4] 78.3 µM | [6] 50 µM
not listed: [7] | [8] | [9] | [12] | [17]
inactive: all other assays above

CC[C@H](C)[C@H]1O[C@]2(C=C[C@@H]1C)C[C@@H]1C[C@@H](C/C=C(\C)[C@@H](O[C@H]3C[C@H](OC)[C@@H](O[C@H]4C[C@H](OC)[C@@H](O)[C@H](C)O4)[C@H](C)O3)[C@@H](C)/C=C/C=C3\CO[C@@H]4[C@H](O)C(C)=C[C@@H](C(=O)O1)[C@]34O)O2 (tested in a mixture with another compound)
not listed: [5] | [9] | [10] | [13] | [14] | [15]
inactive: all other assays above

[2H]C1([2H])[n+]2ccccc2-c2cccc[n+]2C1([2H])[2H]
not listed: [5] | [8] | [9] | [10] | [15] | [17] | [18]
inactive: all other assays above
